{"source": "PubChem BioAssay AID2501", "about": "(Southern Research Specialized Biocontainment Screening …, 2010)", "note": "The whole screen tested about 2,200 compounds, of which about 1,200 (55%) were called active. The limit is not given here; nearly all actives have IC50 up to about 92 µM. So high a share suggests a set chosen from earlier hits. The list shows a part of the results."}
{"assay": "counter assay for TAg ATPase ADP read-out – biochemical, ADP-Hunter, fluorescence, counter-screen (AID 2501);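 also: purified T antigen ATPase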", "settings": "series mostly up to 100 µM"}
{"smiles": "C=CCc1cccc2cc(C(=O)Nc3ccc(S(=O)(=O)Nc4nnc(CC)s4)cc3)c(=O)oc12", "IC50": "inactive"}
{"smiles": "Cc1cccc(-c2nn(-c3ccccc3)cc2C(=O)Nc2cccc(S(=O)(=O)NC3=NCCC3)c2)c1", "IC50": "inactive"}
{"smiles": "COc1cc(/C=C2\\NC(=S)N(C)C2=O)ccc1O", "IC50": "3.23 µM (active)"}
{"smiles": "CCC(=O)NC(C)C(c1cccs1)N1CCN(c2ccccc2)CC1", "note": "(stereo unspecified)", "IC50": "inactive"}
{"smiles": "O=C(Nc1ccc(O)cc1)c1ccc(NC(=O)C2CCCO2)cc1", "note": "(stereo unspecified)", "IC50": "7.4 µM (active)"}
{"smiles": "Cc1ccc(Cn2c(=S)[nH]c3ccc(N4CCOCC4)cc3c2=O)o1", "IC50": "inactive"}
{"smiles": "CCOc1cc(/C=C/c2cc(C(F)(F)F)[nH]c(=O)n2)ccc1O", "IC50": "6.98 µM (active)"}
{"smiles": "C/C(=N\\NC(=O)CSCc1ccc([N+](=O)[O-])cc1)c1ccccc1", "IC50": "inactive"}
{"smiles": "COc1cccc(N2CC(=O)Nc3c(oc4nc(-c5ccccc5)cc(C)c34)C2=O)c1", "IC50": "inactive"}
{"smiles": "CCCn1c(=O)c2ccccc2n2c(=S)[nH]nc12", "IC50": "3.07 µM (active)"}
{"smiles": "CNc1ccc(/C=C(\\C#N)C(=O)Nc2ccccn2)cc1[N+](=O)[O-]", "IC50": "inactive"}
{"smiles": "NC(=O)N/N=C/c1c(Sc2nnnn2-c2ccccc2)nc2ccccn2c1=O", "IC50": "inactive"}
{"smiles": "COc1cc(Cl)ccc1NC(=O)COc1ccccc1C(=O)N1CCN(c2ccc(O)cc2)CC1", "IC50": "6.1 µM (active)"}
{"smiles": "COc1cc(/C=N/NC(=O)CC2C(=O)NN=C2C)ccc1O", "note": "(stereo unspecified)", "IC50": "5.63 µM (active)"}
{"smiles": "COc1cc(Cn2nnc3ccccc32)ccc1O", "IC50": "3.65 µM (active)"}
{"smiles": "O=C(Nc1ccccc1F)c1coc(=O)c(Br)c1", "IC50": "inactive"}
{"smiles": "O=C(NC(=S)N1CCN(c2ccc(O)cc2)CC1)c1cccs1", "IC50": "5.56 µM (active)"}
{"smiles": "COc1cccc2c1NC(C(=O)O)C1CC=CC21", "note": "(stereo unspecified)", "IC50": "inactive"}
{"smiles": "Oc1cccc(/C=N/NC(=S)NCCN2CCOCC2)c1O", "IC50": "7.38 µM (active)"}
{"smiles": "O=C(O)CC1(Cc2nc(-c3cccs3)no2)CCCC1", "IC50": "inactive"}
{"smiles": "COc1cc(C(=O)N/N=C2\\CCS(=O)(=O)c3ccc(F)cc32)cc(OC)c1OC", "IC50": "inactive"}
{"smiles": "NC(=O)Nc1ccc(Nc2ccccc2)cc1", "IC50": "4.72 µM (active)"}
{"smiles": "COc1cc(/C(C)=N/NC(=O)CSc2nc3ccccc3[nH]2)ccc1O", "IC50": "6.48 µM (active)"}
{"smiles": "Cc1ccc(NC(=O)CNC(=O)c2cccs2)nc1", "IC50": "inactive"}
{"smiles": "COc1cc([C@@H]2Oc3cc(C4Oc5cc(O)cc(O)c5C(=O)[C@H]4O)ccc3O[C@H]2CO)ccc1O", "note": "(stereo partly specified)", "IC50": "31.4 µM (active)"}
{"smiles": "Cc1c(NC(=O)c2cnn3c2NC(c2ccccc2)CC3C(F)(F)F)c(=O)n(-c2ccccc2)n1C", "note": "(stereo unspecified)", "IC50": "inactive"}
{"smiles": "O=C(CCl)Nc1ccc(N2CCCCCC2)cc1", "IC50": "0.76 µM (active)"}
{"smiles": "O=C(O)c1cc(-c2ccco2)nc2cc3ccccc3cc12", "IC50": "inactive"}
{"smiles": "CCOC(=O)c1ccc(-c2c(-c3ccc4c(c3)OCO4)noc2-c2ccsc2)cc1F", "IC50": "inactive"}
{"smiles": "O=c1c2ccccc2sn1-c1nccs1", "IC50": "14.1 µM (active)"}
{"smiles": "O=C(NNC(=O)c1ccccc1O)c1ccc(-c2ccc([N+](=O)[O-])cc2)o1", "IC50": "inactive"}
{"smiles": "COc1ccc(NC2CCCN(C(=O)c3ccc(OC)cc3OC)C2)cc1", "note": "(stereo unspecified)", "IC50": "3.38 µM (active)"}
{"smiles": "CCOC(=O)CN(C(=O)CSc1nnc2c(n1)[nH]c1ccccc12)c1ccccc1", "IC50": "inactive"}
{"smiles": "COC(=O)CN1C(=O)[C@@H]2[C@H](C1=O)[C@@H]1CC(C(=O)OC)=C[C@@H](C(=O)OC)[C@@H]3C1=C(C(=O)[C@]3(C)NC(=O)c1ccccc1)[C@@H]2C", "IC50": "inactive"}
{"smiles": "COc1cccc(CC2(CO)CCCN(Cc3sc(N4CCCC4)nc3Cl)C2)c1", "note": "(stereo unspecified)", "IC50": "inactive"}
{"smiles": "O=c1c(OC2OC(CO)C(O)C(O)C2O)c(-c2ccc(O)c(O)c2)oc2cc(O)cc(O)c12", "note": "(stereo unspecified)", "IC50": "6.33 µM (active)"}
{"smiles": "O=C(OCCc1ccccc1)c1cc(O)c(O)c(O)c1", "IC50": "29.2 µM (active)"}
{"smiles": "S=c1nc[nH]c2nc[nH]c12", "IC50": "inactive"}
{"smiles": "COc1cc(/C=N/Nc2ccccn2)ccc1O", "IC50": "8.27 µM (active)"}
{"smiles": "O=C(N/N=C/c1ccc(O)c(O)c1)N/N=C/c1ccc(O)c(O)c1", "IC50": "1.85 µM (active)"}
{"smiles": "COc1ccc(S(=O)(=O)N(CC(=O)NCc2ccccn2)c2ccc(Cl)cc2)cc1", "IC50": "inactive"}
{"smiles": "O=C(O)CCC(=O)Nc1ccc(SSc2ccc(NC(=O)CCC(=O)O)cc2)cc1", "IC50": "inactive"}
{"smiles": "CCOC(=O)CNc1c(-c2ccc(O)cc2)nc2ccccn12", "IC50": "4.76 µM (active)"}
{"smiles": "Cc1cc(/C=C(\\C#N)C(=O)NC2CCCCCC2)c(C)n1C", "IC50": "inactive"}
{"smiles": "Cc1ccc(S(=O)(=O)N2CCOCC2)cc1NC(=O)CN1CCN(c2ccc(O)cc2)CC1", "IC50": "5.44 µM (active)"}
{"smiles": "N#CC(C#N)=C(N)/C(C#N)=C/c1cc(O)c(O)c(O)c1", "IC50": "13.6 µM (active)"}
{"smiles": "COC(=O)CCC(=O)OC1(C)C(=O)C=C2C=C3CCCN3C=C2C1=O", "note": "(stereo unspecified)", "IC50": "inactive"}
{"smiles": "COc1cc(/C=N/n2c(-c3n[nH]c4c3CCC4)n[nH]c2=S)cc(OC)c1O", "IC50": "8.78 µM (active)"}
{"smiles": "O=c1oc2cc(O)ccc2c2ccccc12", "IC50": "8.47 µM (active)"}
{"smiles": "COc1ccc(NC(=O)CN(C)C(=O)CCc2nc3cc(S(=O)(=O)N4CCOCC4)ccc3n2C)cc1", "IC50": "inactive"}
{"smiles": "C#CCOCCOCCOCCNc1nc(N2CCN(C(=O)CCCCCCCCCCNC(=O)[C@H](CCCN=C(N)N)n3cc(C[C@@H](C)CC)nn3)CC2)nc(N2CCN(C(=O)CCCCCCCCCCNC(=O)[C@@H]([C@H](C)CC)n3cc(CCCCCN)nn3)CC2)n1", "IC50": "inactive"}
{"smiles": "CC(=O)c1cccc(S(=O)(=O)N2CCCC(c3nc(-c4ccc(C)o4)no3)C2)c1", "note": "(stereo unspecified)", "IC50": "inactive"}
{"smiles": "O=C1NC(=Nc2ccc(O)cc2)S/C1=C/c1ccco1", "IC50": "5.16 µM (active)"}
{"smiles": "O=[N+]([O-])c1cc([N+](=O)[O-])c2cccnc2c1Oc1ccccc1O", "IC50": "21.8 µM (active)"}
{"smiles": "Cc1cc(-c2n[nH]c(=S)n2/N=C/c2cccs2)n[nH]1", "IC50": "52.3 µM (active)"}
{"smiles": "Cc1c(N2C(=O)/C(=C\\c3ccccc3O)SC2=S)c(=O)n(-c2ccccc2)n1C", "IC50": "54.7 µM (active)"}
{"smiles": "O=[N+]([O-])c1cccnc1SCc1ccccc1", "IC50": "inactive"}
{"smiles": "O=C(CSc1nnc(CNC(=O)c2ccco2)o1)Nc1ccccc1C(F)(F)F", "IC50": "inactive"}
{"smiles": "CN1CCN(c2nc(Nc3ccc(O)cc3)nc3ccccc23)CC1", "IC50": "6.32 µM (active)"}
{"smiles": "O=c1oc2ccccc2c2oc3cc(O)c(O)cc3c12", "IC50": "8.13 µM (active)"}
{"smiles": "COc1ccc(C(=O)CC(c2ccccc2)C2CCCCC2=O)cc1", "note": "(stereo unspecified)", "IC50": "inactive"}
{"smiles": "COc1cc(O)ccc1C(=O)CCc1ccc(O)cc1", "IC50": "6.75 µM (active)"}
{"smiles": "COc1ccc(C2=CC3=C(Br)C(=O)C(C)(OC(=O)c4ccc(Cl)nc4)C(=O)C3=CO2)cc1", "note": "(stereo unspecified)", "IC50": "inactive"}
{"smiles": "CN=c1nc(-c2ccccc2)n(-c2ccccc2)s1", "IC50": "11.8 µM (active)"}
{"smiles": "Oc1ccc(/C=N/N=C/c2ccc(O)c(O)c2)cc1O", "IC50": "2.99 µM (active)"}
{"smiles": "CCN(CC)c1ccc(NC(=O)COC(=O)c2cccs2)cc1", "IC50": "7.51 µM (active)"}
{"smiles": "C/C(=C/c1oc2ccc(O)cc2c1[N+](=O)[O-])N(C)C", "IC50": "5.75 µM (active)"}
{"smiles": "O=C(CCCN1C(=O)/C(=C\\c2ccco2)SC1=S)Nc1ccc(O)cc1C(=O)O", "IC50": "inactive"}
{"smiles": "Cc1ccc(/C=c2\\sc3nc(-c4ccco4)nn3c2=O)o1", "IC50": "inactive"}
{"smiles": "Cc1nnc(Nc2ccc(O)cc2)[nH]c1=O", "IC50": "3.89 µM (active)"}
{"smiles": "Clc1cc(NCc2cccs2)ccc1N1CCOCC1", "IC50": "31.5 µM (active)"}
{"smiles": "O=C(O)/C=C/C(=O)c1ccc2c(c1)CCc1ccccc1-2", "IC50": "inactive"}
{"smiles": "O=C(NN1C(=O)/C(=C/C=C/c2ccco2)SC1=S)c1ccccc1O", "IC50": "inactive"}
{"smiles": "COc1cc(/C=N/NC(=S)NCCN2CCOCC2)ccc1O", "IC50": "2.37 µM (active)"}
{"smiles": "CC(OC(=O)c1ccccc1C(=O)N(C)c1ccccc1)C(=O)Nc1ccc(C(N)=O)cc1", "note": "(stereo unspecified)", "IC50": "inactive"}
{"smiles": "O=C1NN(c2ccccc2)C(=O)/C1=C/c1ccc(-c2cccc(C(=O)O)c2)o1", "IC50": "14.1 µM (active)"}
{"smiles": "Cc1cc(=O)oc2c(N)c(O)ccc12", "IC50": "2.9 µM (active)"}
{"smiles": "COc1ccc(C2CC(=O)N3CN(c4ccccc4F)CSC3=C2C#N)cc1OC", "note": "(stereo unspecified)", "IC50": "inactive"}
{"smiles": "O=C(CNS(=O)(=O)c1cccc(Cl)c1)OCc1csc(-c2ccccc2)n1", "IC50": "inactive"}
{"smiles": "CC(=O)c1sc2nsc(SCCN3CCOCC3)c2c1N", "IC50": "21.3 µM (active)"}
{"smiles": "COc1ccc(NCC(O)Cn2cnc3c2c(=O)n(C)c(=O)n3C)cc1", "note": "(stereo unspecified)", "IC50": "6.13 µM (active)"}
{"smiles": "Oc1cc2c(cc1O)C1c3ccc(O)c(O)c3OCC1(O)C2", "note": "(stereo unspecified)", "IC50": "inactive"}
{"smiles": "O=C(O)c1ccccc1C(=O)NC1=NN(c2ccccc2)CC1", "IC50": "12.1 µM (active)"}
{"smiles": "OCCC1CN(Cc2cccn2-c2ncccn2)CCN1CCc1ccccc1", "note": "(stereo unspecified)", "IC50": "inactive"}
{"smiles": "Cc1cc(C)c(S(=O)(=O)Nc2cc(SCC(=O)O)c(O)c3ccccc23)cc1C", "IC50": "inactive"}
{"smiles": "Cc1ccccc1/C=C/C(=O)c1ccc([N+](=O)[O-])o1", "IC50": "inactive"}
{"smiles": "O=C1CCCCN1CCC(=O)N1CCCC(Nc2ccccc2)C1", "note": "(stereo unspecified)", "IC50": "inactive"}
{"smiles": "Clc1ccccc1CSc1nnc(-c2ccco2)c(-c2ccco2)n1", "IC50": "inactive"}
{"smiles": "OC1CCN(C(=S)Nc2ccc(Nc3ccccc3)cc2)CC1", "IC50": "2.9 µM (active)"}
{"smiles": "O=C(Nc1ccc(S(=O)(=O)N2CCCC2)cc1)N1c2ccccc2Sc2ccccc21", "IC50": "inactive"}
{"smiles": "C[C@]12CC[C@@H]3c4cc(O)c(O)cc4CC[C@H]3[C@@H]1CC[C@@H]2O", "IC50": "inactive"}
{"smiles": "CC(C)c1ccc(S(=O)(=O)N2CCN(CC(=O)c3ccc(O)c(O)c3)CC2)cc1", "IC50": "5.79 µM (active)"}
{"smiles": "Cc1ccc(OCCC(=O)N2CCN(c3ccc(O)cc3)CC2)cc1", "IC50": "4.43 µM (active)"}
{"smiles": "CCCNC(=O)c1ccc(CNc2c(N3CCC(C(=O)OCC)CC3)c(=O)c2=O)cc1", "IC50": "inactive"}
{"smiles": "CC(C(=O)Nc1ccccc1Cl)N(c1ccccc1)S(C)(=O)=O", "note": "(stereo unspecified)", "IC50": "inactive"}
{"smiles": "CCN(CC)P(=O)(C(NC(=O)OC)C(F)(F)C(F)(F)C(F)(F)C(F)F)N(CC)CC", "note": "(stereo unspecified)", "IC50": "inactive"}
